Results on 7 compounds are retold here after PubChem BioAssay (EPA / NIEHS).

Read-out in test [1]: Urokinase-type plasminogen activator receptor (uPAR), PLAUR (gene 5329)
Briefly: BSK_4H_uPAR: BioMAP Diversity Plus: 4H Assay for Urokinase-type plasminogen activator receptor (uPAR) Biomarker Activity (AID 2283030). Particulars: primary human endothelial cells (HUVEC); actives raise or lower the signal. A digest of the protocol:
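Human umbilical vein endothelial cells in the 4H system, 24 h after chemical dosing. Cell-surface uPAR measured by ELISA, fitted in both directions versus DMSO; cytotoxicity checked by SRB total protein in parallel cultures.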

Read-out in test [2]: Human Leukocyte Antigen - DR isotype (HLADR), HLA-DRA (gene 3122)
The test is described as follows: BSK_BE3C_HLADR: BioMAP Diversity Plus: BE3C Assay for Human Leukocyte Antigen - DR isotype (HLADR) Biomarker Activity (AID 2283032). The note with it: primary human bronchial epithelial cells; actives raise or lower the signal. A digest of the protocol: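 Primary human bronchial epithelial cells (BE3C); 24 h chemical exposure; HLA-DR by ELISA; bidirectional curve fit vs DMSO baseline.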

Read-out in test [3]: Vascular cell adhesion molecule 1 (VCAM1), VCAM1 (gene 7412)
The test is described as follows: BSK_4H_VCAM1: BioMAP Diversity Plus: 4H Assay for Vascular cell adhesion molecule 1 (VCAM1) Biomarker Activity (AID 2283033).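 On outcome: cell-surface VCAM-1 protein measured by ELISA.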 Particulars: primary human endothelial cells (HUVEC); actives raise or lower the signal. The essentials:
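HUVEC, 24 h post-dose; VCAM-1 by ELISA. Bidirectional curve fit vs DMSO baseline. Parallel SRB total-protein stain (0.1% SRB after 10% TCA fixation, 560 nm) for cytotoxicity.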

Read-out in test [4]: Interferon-gamma inducible Protein 10 (IP10), CXCL10 (gene 3627)
The test is described as follows: BSK_BE3C_IP10: BioMAP Diversity Plus: BE3C Assay for Interferon-gamma inducible Protein 10 (IP10) Biomarker Activity (AID 2283034). Particulars: primary human bronchial epithelial cells; actives raise or lower the signal. A digest of the protocol: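 ELISA readout of IP-10 in BE3C system: primary human bronchial epithelial cells, 24 h post-dosing; bidirectional curve fit vs DMSO baseline.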

Read-out in test [5]: Transforming growth factor beta 1 (TGFb1), TGFB1 (gene 7040)
The test is described as follows: BSK_BE3C_TGFb1: BioMAP Diversity Plus: BE3C Assay for Transforming growth factor beta 1 (TGFb1) Biomarker Activity (AID 2283036;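 on outcome: TGF-b1 protein level measured by ELISA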). The note with it: primary human bronchial epithelial cells; actives raise or lower the signal. The essentials:
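Read-out: ELISA for TGF-b1 in primary human bronchial epithelial cultures, 24 h post-dose. Bidirectional curve fitting vs DMSO control; gain or loss of signal both scored.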

Read-out in test [6]: Plasminogen activator inhibitor-1 (PAI1), SERPINE1 (gene 5054)
Briefly: BSK_BE3C_PAI1: BioMAP Diversity Plus: BE3C Assay for Plasminogen activator inhibitor-1 (PAI1) Biomarker Activity (AID 2283037). The note with it: primary human bronchial epithelial cells; actives raise or lower the signal. The essentials:
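ELISA read-out of PAI-1 from human bronchial epithelial primary cells, 24 h post-dosing; bidirectional curve fit vs DMSO baseline, gain or loss of signal scored.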

Read-out in test [7]: urokinase plasminogen activator (uPA), PLAU (gene 5328)
Briefly: BSK_BE3C_uPA: BioMAP Diversity Plus: BE3C Assay for urokinase plasminogen activator (uPA) Biomarker Activity (AID 2283038).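 On outcome: uPA protein level quantified by ELISA in cell cultures; uPA read one day after compound addition.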 Particulars: primary human bronchial epithelial cells; actives raise or lower the signal. A digest of the protocol: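 Primary human bronchial epithelial cells, uPA measured by ELISA 24 h after dosing. Bidirectional change relative to DMSO; cytotoxicity checked in parallel cultures by sulforhodamine B total-protein staining.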

Read-out in test [8]: Urokinase-type plasminogen activator receptor (uPAR), PLAUR (gene 5329)
Briefly: BSK_BE3C_uPAR: BioMAP Diversity Plus: BE3C Assay for Urokinase-type plasminogen activator receptor (uPAR) Biomarker Activity (AID 2283039).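 On outcome: cells exposed to compound for one day before measurement.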 The note with it: primary human bronchial epithelial cells; actives raise or lower the signal. The essentials:
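ELISA readout of uPAR on human lung primary bronchial epithelial cells, 24 h post-dosing. Bidirectional curve fit relative to DMSO vehicle baseline; gain or loss of signal both scored.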

Read-out in test [9]: Interleukin-6 (IL6), IL6 (gene 3569)
The test is described as follows: BSK_CASM3C_IL6: BioMAP Diversity Plus: CASM3C Assay for Interleukin-6 (IL6) Biomarker Activity for (AID 2283040). The note with it: primary human coronary artery smooth muscle cells; actives raise or lower the signal.

Read-out in test [10]: Tissue plasminogen activator (tPA), PLAT (gene 5327)
Briefly: BSK_BE3C_tPA: BioMAP Diversity Plus: BE3C Assay for Tissue plasminogen activator (tPA) Biomarker Activity (AID 2283041).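 On outcome: tPA level quantified by ELISA one day after compound addition.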 The note with it: primary human bronchial epithelial cells; actives raise or lower the signal. The essentials:
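ELISA read-out of tPA on human primary bronchial epithelial cells, 24 h post-dosing; bidirectional fit vs DMSO negative control/baseline.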

Read-out in test [11]: Interleukin-8 (IL8), CXCL8 (gene 3576)
The test is described as follows: BSK_CASM3C_IL8: BioMAP Diversity Plus: CASM3C Assay for Interleukin-8 (IL8) Biomarker Activity (AID 2283042).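 Further: IL-8 protein level quantified by ELISA.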 Particulars: primary human coronary artery smooth muscle cells; actives raise or lower the signal.

Read-out in test [12]: Human Leukocyte Antigen - DR isotype (HLADR), HLA-DRA (gene 3122)
The test is described as follows: BSK_CASM3C_HLADR: BioMAP Diversity Plus: CASM3C Assay for Human Leukocyte Antigen - DR isotype (HLADR) Biomarker Activity (AID 2283043).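 Further: cell-surface HLA-DR protein level quantified by ELISA.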 The note with it: primary human coronary artery smooth muscle cells; actives raise or lower the signal.

Read-out in test [13]: Macrophage colony-stimulating factor (MCSF), CSF1 (gene 1435)
Briefly: BSK_CASM3C_MCSF: BioMAP Diversity Plus: CASM3C Assay for Macrophage colony-stimulating factor (MCSF) Biomarker Activity (AID 2283044).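 Further: M-CSF protein amount quantified by ELISA after 24 h exposure.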 The note with it: primary human coronary artery smooth muscle cells; actives raise or lower the signal.

Read-out in test [14]: Low-density lipoprotein receptor (LDLR), LDLR (gene 3949)
Briefly: BSK_CASM3C_LDLR: BioMAP Diversity Plus: CASM3C Assay for Low-density lipoprotein receptor (LDLR) Biomarker Activity (AID 2283045).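 Further: LDLR protein level on the cell surface quantified by ELISA.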 Particulars: primary human coronary artery smooth muscle cells; actives raise or lower the signal.

Read-out in test [15]: Monocyte Chemoattractant Protein-1 (MCP1), CCL2 (gene 6347)
Briefly: BSK_CASM3C_MCP1: BioMAP Diversity Plus: CASM3C Assay for Monocyte Chemoattractant Protein-1 (MCP1) Biomarker Activity (AID 2283046).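 Further: MCP-1 level quantified by ELISA 24 h after dosing.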 Particulars: primary human coronary artery smooth muscle cells; actives raise or lower the signal.

Test [16] can be described thus: BSK_CASM3C_Proliferation: Cell Proliferation Assessment in the BioMAP Diversity Plus: CASM3C Assay (AID 2283047).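 Further: sulforhodamine B total protein stain as relative cell number at 560 nm; sub-confluent cells exposed 48 h before staining; fitted both ways against DMSO so gain or loss of cell number.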 Particulars: primary human coronary artery smooth muscle cells.
Read-out in test [17]: Monokine induced gamma interferon (MIG), CXCL9 (gene 4283)
Briefly: BSK_CASM3C_MIG: BioMAP Diversity Plus: CASM3C Assay for Monokine induced gamma interferon (MIG) Biomarker Activity (AID 2283048).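 Further: MIG protein level measured by ELISA.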 Particulars: primary human coronary artery smooth muscle cells; actives raise or lower the signal.

Read-out in test [18]: serum amyloid A (SAA), SAA1 (gene 6288)
Briefly: BSK_CASM3C_SAA: BioMAP Diversity Plus: CASM3C Assay for serum amyloid A (SAA) Biomarker Activity (AID 2283049).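 Further: SAA protein level quantified by ELISA.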 Particulars: primary human coronary artery smooth muscle cells; actives raise or lower the signal.

Read-out in test [19]: Vascular endothelial growth factor receptor 2 (Homo sapiens) (UniProt P35968)
The test is described as follows: BSK_4H_VEGFRII: BioMAP Diversity Plus: 4H Assay for Vascular endothelial growth factor receptor 2 (VEGFR2) Biomarker Activity (AID 2283031). Particulars: primary human endothelial cells (HUVEC); actives raise or lower the signal. A digest of the protocol: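 Primary human umbilical vein endothelial cells (4H system), 24 h exposure; cell-surface VEGFR2 measured by ELISA. Bidirectional fitting versus DMSO; cytotoxicity checked in parallel by SRB total-protein staining.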

Several values for one entry are separate records, joined by “and”; a condition that tells them apart may be missing. Equal values may be shown once. Some compounds were tested as several samples or in several runs, with calls that do not always agree. Activity calls are given as the source filed them. How the source made its calls: active means hit-call score of the fitted dose curve at least 0.9, where 1 is the maximum; inactive means score below 0.9.

For the compound `CCCN(CCC)c1c([N+](=O)[O-])cc(S(N)(=O)=O)cc1[N+](=O)[O-]`, the AC50 in test [1] is 33 µM (active) [middle of 4 runs]; in test [2], 35 µM (active) [middle of 4 runs]; in [3], 38.1 µM (active) [middle of 4 runs]; in test [4], 36.9 µM (active) [middle of 4 runs]; in [5], 31.3 µM (active) and 31.1 µM (active) and 36.7 µM (active); in test [6], 34.2 µM (active) [middle of 4 runs]. Further, the AC50 was 33.6 µM (active) [middle of 4 runs] in [7]; 38.1 µM (active) [middle of 4 runs] in test [8]; 35.2 µM (active) [middle of 4 runs] in [9]; 30.3 µM (active) [middle of 4 runs] in test [10]; 33.5 µM (active) [middle of 4 runs] in test [11]; 34.4 µM (active) [middle of 4 runs] in test [12]. Also, the half-maximal activity concentration (AC50) in test [13] was 36.1 µM (active) [middle of 4 runs]; in test [14], 39.7 µM (active); in test [15] it was 37.1 µM (active) [middle of 4 runs]; in test [16] it was 35.1 µM (active) [middle of 4 runs]; in [17] it was 34.7 µM (active) [middle of 4 runs]; in [18], 37.1 µM (active) [middle of 4 runs]. Also, the result in test [14] was inactive.

Turning to `CCOc1cc(Oc2ccc(C(F)(F)F)cc2Cl)ccc1[N+](=O)[O-]`, the outcome in [1], in test [19], in test [3], in [4], in test [5] and in [6] was inactive. The result in test [7], in test [8], in test [9], in [10], in test [11] and in test [12] was inactive. Moreover, the outcome in [13], in test [14], in [15], in [17] and in test [18] was inactive. Besides, the AC50 in test [2] is 9.39 µM (active); in [16] it was 20 µM (active).

On to `N#Cc1cc(Br)c(O)c(Br)c1`, for which the AC50 in test [1] was 16.9 µM (active); in test [2], 11.9 µM (active); in [3] it was 32 µM (active); in [4], 23.5 µM (active); in [6] it was 12.8 µM (active). For the same compound, the outcome in test [19], in test [5], in [7], in [8], in test [9] and in test [10] was inactive. In addition, the outcome in test [11], in test [12], in test [13], in [14], in test [15] and in [16] was inactive. Further, the outcome in [17] and in test [18] was inactive.

Regarding `CCON=C(CC)C1=C(O)CC(c2c(C)cc(C)cc2C)CC1=O` (stereo not drawn), the result in [1], in [19], in test [2], in test [3], in test [4] and in test [5] was inactive. Also, the outcome in [6], in test [7], in test [8], in [9], in test [10] and in test [11] was inactive. The result in [12], in [13], in test [14], in test [15], in test [16] and in test [17] was inactive. Besides, the result in test [18] was inactive.

Consider `O=C(O)COc1nc(Cl)c(Cl)cc1Cl`, for which the outcome in test [1], in [19], in test [2], in test [3], in test [4] and in test [6] was inactive. Further, the result in [7], in test [8], in [9], in [10], in [11] and in test [12] was inactive. The outcome in [13], in test [14], in test [15], in test [16], in test [17] and in test [18] was inactive. Also, the AC50 in [5] is 245 nM (active).

On to `COc1nc(C)nc(NC(=O)NS(=O)(=O)c2ccccc2CCC(F)(F)F)n1`, for which the outcome in test [1], in test [19], in test [2], in test [3], in test [4] and in test [5] was inactive. Besides, the outcome in [6], in test [7], in test [8], in test [9], in test [10] and in [11] was inactive. Moreover, the outcome in test [12], in test [13], in [14], in test [15], in test [16] and in test [17] was inactive. In addition, the result in test [18] was inactive.

As for `COC(=O)C=C(C)OP(=O)(OC)OC`, the outcome in test [1], in test [19], in test [2], in test [3], in [4] and in test [5] was inactive. Further, the result in [6], in test [7], in test [8], in [9], in test [10] and in test [11] was inactive. In addition, the result in test [12], in test [13], in test [14], in test [15], in test [16] and in [17] was inactive. Also, the outcome in [18] was inactive.
